The source of these data is PubChem BioAssay (NCI).

About 83,000 compounds went through this panel and 20% of them were active in at least one assay; those are over-represented in the sample as a whole.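 Single-concentration screen, 48 h exposure, 96-well plates. Endpoint: percent growth. Below 10 = active.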 A number with no mark means an inactive call. Activity calls are given as the source filed them.

What all share (assay): NCI-60 one-dose screen, 48 h (100 = growth as untreated, 0 = no growth, -100 = all killed)
What all share (conditions): 10 µM unless noted

The subject of experiment [1] is SK-MEL-2 melanoma.
For experiment [2], the system named is EKVX NSCLC.
Experiment [3] concerns SN12C renal.
For experiment [4], the system named is UO-31 renal.
Experiment [5] relates to TK-10 renal.
Experiment [6] relates to ACHN renal.
Experiment [7] deals with CAKI-1 renal.
The subject of experiment [8] is A498 renal.
In experiment [9] the test system is CCRF-CEM leukemia.
In experiment [10] the test system is MOLT-4 leukemia.
Experiment [11] concerns RPMI-8226 leukemia.
The subject of experiment [12] is OVCAR-8 ovarian.
In experiment [13] the test system is OVCAR-4 ovarian.
Experiment [14] concerns SK-OV-3 ovarian.
The test system of experiment [15] is IGROV1 ovarian.
Experiment [16] relates to OVCAR-3 ovarian.
The subject of experiment [17] is HS 578T breast.
Experiment [18] deals with NCI/ADR-RES ovarian.
The test system of experiment [19] is OVCAR-5 ovarian.
Experiment [20] has as its system SR leukemia.

As to `C=C(C)[C@@H]1CC[C@]2(C(=O)OC)CC[C@]3(C)[C@H](CC[C@@H]4[C@@]5(C)C/C(=C/c6cccc(I)c6)C(=O)C(C)(C)[C@@H]5CC[C@]43C)[C@@H]12`, the growth is 103% in experiment [1]; 94.6% in experiment [2]; 101% in experiment [3]; 85.2% in experiment [4]; 101% in experiment [5]; 90.8% in experiment [6]. Moreover, the growth in experiment [7] was 82%; in experiment [8], 116%; in experiment [9], 97.9%; in experiment [10], 95.8%; in experiment [11], 95.7%; in experiment [12], 101%. Further, the growth in experiment [13] was 107%; in [14], 93.9%; in experiment [15] it was 103%; in experiment [16] it was 119%; in experiment [17], 88%; in experiment [18], 94.1%.

As for `COc1cc(/C=C/c2cc(O)c3cc(C(C)=O)c(=O)oc3c2)cc2c1O[C@]1(C)CC[C@@H](O)C(C)(C)[C@H]1C2`, the growth in experiment [1] is 50.1%; in [2] it was 59.3%; in [3], 64.7%; in experiment [4], -42.8% (active); in experiment [5] it was 97.9%; in [6] it was 40.9%. Also, the growth is 29.8% in experiment [7]; -51.5% (active) in [8]; 22.1% in experiment [9]; -5.7% (active) in experiment [10]; -22.6% (active) in experiment [11]; 84.4% in experiment [12]. The growth in experiment [19] was 70.6%; in [13], 66.1%; in [14], 64.2%; in experiment [15], 53.1%; in experiment [16], 84.6%; in experiment [17], 2.8% (active). Further, the growth in [18] is 83.6%.

In the case of `C=C(C)[C@@H]1CC[C@]2(C(N)=O)CC[C@]3(C)[C@H](CC[C@@H]4[C@@]5(C)C/C(=C/c6ccco6)C(=O)C(C)(C)[C@@H]5CC[C@]43C)[C@@H]12`, the growth was 99.5% in experiment [1]; 89.8% in experiment [2]; 96.1% in experiment [3]; 84.4% in experiment [4]; 105% in [5]; 84.4% in experiment [6]. The growth in experiment [7] was 59%; in [8] it was 104%; in experiment [9] it was 93.4%; in experiment [10] it was 79.7%; in experiment [11], 84.6%; in experiment [12], 93.8%. Moreover, the growth in [19] was 101%; in experiment [13], 95.8%; in experiment [14] it was 102%; in experiment [16], 105%; in [17], 95.3%; in experiment [18], 96.6%.

As to `Cc1nn(-c2ccc(F)cc2)c2ncnc(Nc3ccc(NC(=O)Nc4ccc(Cl)c(C(F)(F)F)c4)cc3)c12`, the growth in [1] is -7.22% (active); in experiment [2], 43.9%; in experiment [3], 27.2%; in experiment [4], 40.1%; in experiment [5], 26.5%; in [6], 3.49% (active). The growth in experiment [7] is 12.4%; in experiment [8], 37.9%; in [9], 28.9%; in experiment [20], 46.1%; in experiment [11], 19.3%; in [12], 35.4%. In addition, the growth is 70.8% in experiment [19]; 23.8% in experiment [13]; 65.7% in experiment [14]; 31% in [15]; -4.21% (active) in [16]; 31.3% in experiment [17]. For the same compound, in [18], the growth was 38.2%.

On to `COc1ccc(-c2nn(-c3ccc(Cl)cc3)cc2-c2nc3ccccc3[nH]2)cc1`, for which the growth in [1] was 101%; in experiment [2], 85.2%; in experiment [3], 85.7%; in [4] it was 44.4%; in experiment [5], 91.2%; in experiment [6] it was 89.5%. Further, the growth in experiment [7] is 92%; in [8] it was 100%; in experiment [9], 99.9%; in [20] it was 80.3%; in experiment [11], 93.9%; in [12], 105%. Also, the growth is 110% in experiment [19]; 88% in experiment [13]; 101% in experiment [14]; 71.4% in [15]; 94% in experiment [16]; 93% in experiment [17]. The growth in experiment [18] was 102%.

Consider `COc1cc2nnc3c4cccnc4[nH]c3c2cc1OC`, for which the growth was 80.1% in experiment [1]; 73.1% in experiment [2]; 33% in [3]; -52.8% (active) in experiment [4]; 42.9% in experiment [5]; -36.7% (active) in [6]. The growth was -14.7% (active) in [7]; 106% in experiment [8]; -37.5% (active) in [9]; -15.2% (active) in experiment [12]; 75% in experiment [19]; 29.8% in experiment [13]. Further, the growth in experiment [14] is 81.7%; in experiment [16], 30.5%; in [17] it was 58.5%; in [18], 23.4%.

For `CC1=CC(C)(C)Nc2ccc(Cc3ccc4c(c3)C(C)=CC(C)(C)N4)cc21`, the growth in [1] was 90.6%; in experiment [2] it was 81.4%; in experiment [3] it was 97.1%; in experiment [4], 77.8%; in [5], 112%; in experiment [6] it was 93.8%. Also, the growth in experiment [7] is 73.6%; in [8], 109%; in experiment [20], 118%; in [12] it was 96.9%; in experiment [19], 89.7%; in experiment [13], 72.2%. For the same compound, the growth in experiment [15] was 92.7%; in experiment [16], 97.4%; in experiment [17] it was 103%; in experiment [18], 100%.

With `O=C(/C=C/C=C/c1ccc2c(c1)OCO2)N/N=C\c1ccc(O)cc1O`, the growth in experiment [1] was 52.8%; in experiment [2], 20.2%; in experiment [3] it was 32.8%; in experiment [4], 11.4%; in experiment [5] it was 31%; in experiment [6], 14.4%. The growth in experiment [7] was 9.65% (active); in experiment [9] it was 18%; in experiment [10] it was 13.3%; in [20] it was 21.3%; in experiment [11], 47.7%; in experiment [12], 22.8%. The growth in experiment [19] is 42.5%; in [13], 9.43% (active); in experiment [14] it was 27%; in experiment [15] it was 28.9%; in experiment [16], 9.27% (active); in [17], 70.2%. Further, in [18], the growth is 5.15% (active).

Turning to `COc1cc(/C=C/C(=O)Nc2cccnc2Nc2ccc(F)cc2)cc(OC)c1OC`, the growth in experiment [1] is 68.4%; in experiment [2] it was 92.5%; in experiment [3], 109%; in [4], 89.2%; in [5], 103%; in experiment [6], 102%. For the same compound, the growth in experiment [7] is 88.6%; in experiment [9] it was 85%; in experiment [10] it was 87.5%; in experiment [20], 82.5%; in experiment [11], 69.1%; in experiment [12], 81.7%. The growth in experiment [19] is 105%; in experiment [13], 93%; in experiment [14] it was 107%; in experiment [15], 139%; in experiment [16], 113%; in experiment [17], 99.4%. In addition, the growth in experiment [18] is 101%.

As to `COc1cc(C2CC(=O)c3ccccc3N2)cc(OC)c1OC` (stereo unspecified), the growth in experiment [1] is 74.3%; in [2] it was 103%; in experiment [3] it was 92%; in [4], 92.4%; in experiment [5], 105%; in [6], 102%. The growth is 93.4% in experiment [7]; 83.7% in experiment [8]; 95.5% in experiment [9]; 99.6% in experiment [20]; 91.3% in [11]; 94.3% in experiment [12]. Further, the growth in experiment [19] was 103%; in experiment [13], 97.4%; in [15], 99%; in experiment [16], 110%; in [17], 99.1%; in experiment [18], 101%.

Consider `C=CC(=O)Nc1cccc(-c2nc(SC)nc(NCc3ccccc3)c2C#N)c1`, for which the growth in experiment [1] is 60.8%; in [2], 44%; in experiment [3], 42.1%; in experiment [4], 31.1%; in [5], 69.1%; in [6] it was 50.6%. The growth in experiment [7] is 40.5%; in experiment [8], -1.24% (active); in [9], 60.3%; in experiment [11] it was 38.5%; in [12], 39.8%; in [19] it was 85.4%. Further, the growth is 48.5% in experiment [13]; 72.2% in experiment [14]; 57.3% in experiment [15]; 48.4% in experiment [16]; 51.8% in [17]; 48.3% in [18].

Consider `N#Cc1c(N)n(CCNC(=O)c2ccccc2)c2nc3ccccc3nc12`, for which the growth in experiment [1] was 90.3%; in [2] it was 123%; in [3], 120%; in [4], 89.4%; in experiment [5], 102%; in experiment [6], 118%. The growth in experiment [7] was 115%; in [8], 135%; in experiment [9] it was 133%; in experiment [10], 44.7%; in experiment [11], 179%; in experiment [12], 102%. The growth in experiment [14] was 120%; in [15], 76.3%; in [16], 81.9%; in experiment [17], 179%; in experiment [18] it was 87.7%.
